# Assay outcomes: PubChem BioAssay, The Scripps Research Institute Molecular Screening Center
# PREPL inh – PREPL enzyme inhibitors, primary screen, biochemical, fluorescence polarization; 320,000 compounds, 0.68% hits; AID 2751, 2010; recombinant PREPL, fluorescence polarization activity-based probe; Prolyl endopeptidase-like (Homo sapiens), Q4J6C6; inhibition, % at 5.96 µM; in the data active = inhibition above about 43%;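 note: 0% = enzyme with DMSO and 100% = wells lacking enzyme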
# Target sequence (Q4J6C6 whole entry, looked up): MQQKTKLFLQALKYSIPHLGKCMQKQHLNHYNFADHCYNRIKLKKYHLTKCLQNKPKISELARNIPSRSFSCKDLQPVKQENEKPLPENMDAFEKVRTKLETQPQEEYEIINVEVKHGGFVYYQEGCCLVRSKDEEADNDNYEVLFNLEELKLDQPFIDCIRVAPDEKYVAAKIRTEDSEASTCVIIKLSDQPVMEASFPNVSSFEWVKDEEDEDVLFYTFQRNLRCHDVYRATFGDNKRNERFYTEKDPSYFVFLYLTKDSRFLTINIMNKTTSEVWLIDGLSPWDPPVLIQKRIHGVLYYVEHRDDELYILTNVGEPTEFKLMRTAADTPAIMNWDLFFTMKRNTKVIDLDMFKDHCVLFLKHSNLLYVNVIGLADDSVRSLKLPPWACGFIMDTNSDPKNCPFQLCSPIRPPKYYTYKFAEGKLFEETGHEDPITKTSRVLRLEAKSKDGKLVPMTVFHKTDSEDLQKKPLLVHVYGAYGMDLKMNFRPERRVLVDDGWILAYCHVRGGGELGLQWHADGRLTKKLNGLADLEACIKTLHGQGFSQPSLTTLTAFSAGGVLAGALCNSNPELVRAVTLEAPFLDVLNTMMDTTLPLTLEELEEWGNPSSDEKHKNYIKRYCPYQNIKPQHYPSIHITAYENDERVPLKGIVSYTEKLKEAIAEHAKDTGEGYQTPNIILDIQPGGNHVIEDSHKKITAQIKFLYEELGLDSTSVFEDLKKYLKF
# LYPLA2 inh – LYPLA2 inhibitors, primary screen, counter-screen for PME1 inhibitor project, biochemical, fluorescence polarization, FP-Rh probe ABPP; Acyl-protein thioesterase 2 (Homo sapiens), O95372; recombinant LYPLA2; inhibition, % at 5.9 µM; 320,000 compounds, 0.38% hits;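 active = inhibition above the screen-wide mean plus 3 SD, limit set per campaign, cut at about 26% in these data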;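 note: 0% = LYPLA2 with DMSO and 100% = wells lacking LYPLA2 enzyme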
# GSTO1 inh – inhibitors of recombinant GSTO1, primary screen, counter-screen for RBBP9 inhibitor project, biochemical, fluorescence polarization; activity-based probe fluorescence polarization; inhibition, % at 5.96 µM; 300,000 compounds, 1.1% hits; AID 1974, 2009;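 active = inhibition above the campaign mean inhibition plus 3 SD, cut at about 35% in these data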;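 note: 0% = GSTO1-1 with DMSO and 100% = wells lacking GSTO1-1 enzyme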
# PME-1 inh – PME-1 inhibitors via competitive probe labeling, primary screen, biochemical, fluorescence polarization, FP-Rh probe, HTS; 320,000 compounds, 0.53% hits; inhibition, % at 5.9 µM; recombinant PME-1; Protein phosphatase methylesterase 1 (Homo sapiens), Q9Y570;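 active = inhibition above the campaign mean of all compounds plus 3 SD, cut at about 26% in these data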;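 note: competitive labeling of PME-1 active site by serine hydrolase directed probe; 0% = PME-1 with DMSO and 100% = wells lacking PME-1 enzyme; inhibitors block probe labeling so polarization falls and inhibition rises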
# LYPLA1 inh – LYPLA1 inhibitors, primary screen, counter-screen for PME1 inhibitor project, biochemical, fluorescence polarization, FP-Rh probe ABPP; inhibition, % at 5.9 µM; recombinant LYPLA1; 320,000 compounds, 0.16% hits; Acyl-protein thioesterase 1 (Homo sapiens), O75608;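 active = inhibition above the mean of all tested compounds plus 3 SD, set per campaign, cut at about 14% in these data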;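 note: inhibitors block serine hydrolase probe labeling of LYPLA1 so polarization falls; 0% = enzyme with DMSO and 100% = wells lacking LYPLA1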
# Fam108B counter – mouse Fam108B serine hydrolase inhibitors, primary screen, counter-screen for RBBP9 inhibitor project, biochemical, fluorescence polarization | inhibition, % at 9.51 µM | 300,000 compounds, 0.33% hits | AID 1947, 2009 | recombinant Fam108B, FP-Rh probe fluorescence polarization;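 active = inhibition above the screen mean inhibition plus 3 SD, computed separately per campaign, cut at about 18% in these data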;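 note: inhibitors lower polarization as less probe binds the enzyme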
# Starred values were filed as active, the others as inactive; . = no result shown. Compounds with a hit are over-represented: about 2% of the library has one in this group of screens.
SMILES,PREPL inh,LYPLA2 inh,GSTO1 inh,PME-1 inh,LYPLA1 inh,Fam108B counter
N#CC1=C(N)C(C#N)(C#N)[C@H](c2cccnc2)[C@H]2CN(C(=O)OCc3ccccc3)CC=C12,26.9,-2.3,21.1,25.4,-2.7,-0.9
COc1ccc(/C=C(\C#N)C(=O)Nc2cccc(C)n2)cc1,18.6,8.3,13.2,3.6,1.1,2.8
CCN(CC(=O)NC(C)(C)C)C(=O)c1ccc2c(c1)S(=O)(=O)c1ccccc1C2=O,15.7,-1.9,4.2,-4.8,-2.2,5.0
CCCCn1c(CNC(=O)CCC)nc2ccccc21,3.1,-2.1,0.0,-2.1,-1.5,1.3
CCOC(=O)CSc1nc2ccc(N3CCOCC3)cc2c(=O)n1Cc1ccc2c(c1)OCO2,52.1*,-3.6,19.3,4.2,-3.4,5.1
COc1c(S(=O)(=O)NCCN2CCOCC2)ccc(Cl)c1Cl,43.8*,-2.1,3.6,-0.1,-1.4,-3.1
O=[N+]([O-])c1cc(/C=N/n2c(-c3cccnc3)n[nH]c2=S)ccc1Cl,5.1,0.8,50.6*,2.8,1.8,8.8
CCOC(=O)NNc1ccc2nonc2c1[N+](=O)[O-],13.4,2.5,88.9*,4.0,-3.3,12.4
COc1ccc(OCCn2cc(/C=N/NC(=O)c3ccncc3)c3ccccc32)cc1,34.8,39.3*,-4.8,32.4*,-7.1,9.5
COc1ccccc1NC(=O)c1sc2nc(-c3ccco3)ccc2c1N,7.7,-5.8,-0.9,69.7*,-10.4,9.7
Cc1ccc(CNC(=O)COc2ccc(C(=O)c3ccc(F)cc3)cc2)cc1,-0.2,1.4,56.3*,-8.9,-1.1,1.4
CCCCC(=O)NC(c1ccccc1Cl)c1c(O)ccc2ccccc12 (centres undefined),9.1,-3.4,-0.6,45.5*,-5.9,0.7
CC(C)NC(=S)N=Nc1c(O)[nH]c2ccc(C(C)C)cc12,20.4,0.5,-3.8,28.6*,1.3,0.8
CCCC(=O)NC(c1ccccc1)c1c(O)ccc2ccccc12 (centres undefined),1.5,1.9,-7.3,1.4,-2.5,-4.1
COc1ccc(NC(=O)NCCCCc2ccccc2)c(OC)c1,2.9,1.9,-1.8,3.1,-1.1,3.8
O=C(COC(=O)c1ccc2c(c1[N+](=O)[O-])C(=O)c1ccccc1C2=O)NC1CC1,14.0,-11.4,34.8,0.5,-1.9,-1.8
CN(C)c1ccc(/C=N/N=C2/NC(=O)/C(=C/c3ccc([N+](=O)[O-])cc3)S2)cc1,5.7,7.9,49.3*,11.2,-0.6,1.9
CC(=O)c1sc(NC(=O)C(C)Oc2ccc3c(C)cc(=O)oc3c2)nc1C (centres undefined),2.5,-3.1,-5.2,3.9,-2.5,-2.6
CCOc1ccc(NC(=O)C(c2ccccn2)N(C(=O)CCl)c2ccc(OC)cc2)cc1 (centres undefined),3.3,-4.9,35.6*,3.5,3.7,2.3
O=C(CCl)c1ccc2c(c1)CCN2C(=O)C1CC1,13.0,1.2,57.4*,-0.2,2.3,-3.0
O=C(CSc1ncnc2c1nnn2Cc1ccccc1)NC1CCCCC1,0.9,-5.1,-2.0,6.4,-3.4,4.6
C=CC[C@H](CC(=O)OC(C)(C)C)C(=O)OC[C@@H]1CCCN1C(=O)[C@@H](CC=C)CC(=O)NCCO,8.9,.,.,.,.,.
CC(=O)c1ccccc1OCC(O)CN1CCN(CCN2C(=O)c3cccc4cccc(c34)C2=O)CC1 (centres undefined),5.2,39.1*,7.6,0.4,3.5,3.1
CCN(C[C@H]1N[C@@](Cc2ccccc2)(C(=O)OC)[C@H]2C(=O)N(C)C(=O)[C@@H]12)C(=O)COC,-0.2,.,.,.,.,.
N#C/C(=C/c1ccc(N2CCCC2)c([N+](=O)[O-])c1)c1nc2ccccc2[nH]1,14.5,7.0,-2.7,28.9*,2.6,3.8
SMILES,PREPL inh,LYPLA2 inh,GSTO1 inh,PME-1 inh,LYPLA1 inh,Fam108B counter
CN(CC(=O)Nc1ccccc1Br)C(=O)Cn1[nH]c(=O)c2ccccc2c1=O,11.9,-0.4,.,-3.3,-0.1,.
COc1ccc(NC(=O)c2ccc(Cn3cc(Cl)cn3)cc2)cc1,2.7,6.3,0.3,-3.8,-0.9,-6.4
O=C(CCl)Nc1c(C(=O)Nc2ccc3c(c2)OCCO3)oc2ccccc12,11.8,-8.1,36.3*,-0.9,-6.2,-0.6
Cc1cc(C)nc(N/N=C/c2cccc(Cl)c2)n1,-5.2,-2.9,6.3,3.2,1.3,-2.0
O=c1[nH]c(C2CCCN(S(=O)(=O)c3ccccc3)C2)nc2c1nnn2Cc1ccccc1 (centres undefined),4.6,-0.6,17.4,33.0*,0.5,1.1
CCNC(=O)n1cc(-n2cncn2)c(-c2ccc(Cl)cc2)n1,6.7,-4.0,-3.1,1.6,0.6,-0.4
CC(Cc1ccc(O)c(O)c1)C(C)Cc1ccc(O)c(O)c1 (centres undefined),5.5,-11.5,52.4*,-12.8,-7.9,5.3
COc1ccc(OCc2cc(-c3ccc(Cl)cc3)no2)cc1,-7.0,-1.5,-5.8,1.3,-0.1,-2.7
O=C1CC(N2CCC(c3nc4ccccc4o3)CC2)C(=O)N1c1ccc(F)cc1 (centres undefined),6.5,6.9,-2.4,-0.5,0.2,-2.1
NC(=O)C(=O)N/N=C/c1c2ccccc2cc2ccccc12,10.0,-0.8,-1.2,-2.6,-3.0,-2.9
CC(C)(C)C(=O)CSc1ccc(S(=O)(=O)N2CCN(Cc3ccccc3)CC2)cn1,1.9,-2.5,.,5.4,-4.3,.
Cc1ccc(S(=O)(=O)Nc2cc(C(C(=O)OC(C)C)C(=O)C(F)(F)F)c(O)c3ccccc23)c(C)c1 (centres undefined),11.4,-15.4,44.3*,10.9,-6.6,5.2
O=c1cc(-c2ccccc2Cl)oc2c(NS(=O)(=O)c3cc(Cl)cc(Cl)c3O)ccc(O)c12,11.6,-23.6,1.6,56.6*,-14.1,7.1
O=C(CSc1nc2ccccc2o1)Nc1ccc(N2CCOCC2)cc1,43.6*,1.7,-0.5,-4.1,1.3,-0.9
Oc1c(C=Nc2cccc3cccnc23)sc2ccccc12,44.9*,6.0,6.6,20.6,-0.1,10.9
Cc1ccccc1-n1nc(C)c(N=O)c1N,-1.6,0.5,-5.8,1.7,0.8,1.6
O=C(Nc1cc(C(=O)N2CCN(c3ccccc3O)CC2)ccc1Cl)c1cccs1,11.9,-7.4,-2.4,3.0,-3.2,4.2
COCC(C)n1c(SCC(=O)NC(=O)NCc2ccccc2)nc2ccccc2c1=O (centres undefined),-2.1,.,.,.,.,.
O=C1C=C(O)c2c(O)cc(O)c(O)c2C1=O,30.4,9.2,72.8*,10.3,0.3,15.8
CCOC(=O)C1CCN(C(=O)c2ccc(C)o2)CC1,13.1,.,.,.,.,.
COc1cccc(/C=N/Nc2ncnc3c2[nH]c2ccc(C)cc23)c1OC,13.4,0.0,37.0*,10.7,2.8,2.7
